According to PubChem BioAssay (NCATS):
Values joined by “and” are separate entries in the source; they are usually repeats but may differ in a detail not shown here. Equal entries are not always repeated. Results filed as inconclusive are left out. Some compounds were tested as several samples or in several runs, with calls that do not always agree. Active and inactive are the calls of the source. Calls come from the whole dose curve; as a rule, active = well fitted curve in the direction sought with a large enough effect; inconclusive = small, poorly fitted or top-dose-only effect, or another doubt; inactive = no such curve, though single readings can be large; an effect the other way counts as inactive or inconclusive.

Assays:
[1] = Viability qHTS for spleen associated tyrosine kinase inhibitor (SYKi) naive MV4-11 cells (AID 1963823); note: nearly all actives have a fitted effect of over 40% in size
In short: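 Seeding of 500 SYKi-naive MV4-11 cells per well onto pre-dispensed compounds preceded a 72 hr incubation at 37 C. Luminescent CellTiter-Glo signal, read after 10 min at room temperature, reflected viable cells.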

[2] = Viability qHTS for spleen associated tyrosine kinase inhibitor (SYKi) drug resistant MV4-11 cells (AID 1963824); note: nearly all actives have a fitted effect of over 35% in size
In short: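 CellTiter-Glo luminescence, read 10 min after reagent addition, reports viability after a 72 hr compound exposure. Cells are an MV4-11 line made resistant to SYK inhibition, seeded at 500 per well onto compound-containing plates.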

[3] = Quantitative highthroughput screen to assess conditional lethalithy of P12 Ichikawa cells grown in Human Plasma-Like Medium with dialyzed fetal bovine serum (HPLM+ds) (AID 1963879); conditions: Potency: viability; note: nearly all actives have a fitted effect of over 35% in size; for Viability: series mostly up to about 46 µM
In short: (§1)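 Each medium arm—HPLM with 10% dialyzed FBS, or RPMI1640 with 5 mM glucose and 10% untreated or dialyzed FBS—was screened against an 11-point, 3-fold compound titration for 48 h at 37 °C, with CellTiter-Glo luminescence as endpoint.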

[4] = Quantitative highthroughput screen to assess conditional lethalithy of P12 Ichikawa cells grown in RPMI1640 with dialyzed fetal bovine serum (RPMI+ds) (AID 1963880); conditions: Potency: P12-Ichikawa viability; note: nearly all actives have a fitted effect of over 35% in size;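 for Viability: 100% = DMSO wells and 0% = empty wells on each plate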
In short: as §1

[5] = Quantitative highthroughput screen to assess conditional lethalithy of P12 Ichikawa cells grown in RPMI1640 with untreated serum (RPMI+s) (AID 1963881); conditions: Potency: viability; note: nearly all actives have a fitted effect of over 35% in size;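 for Viability: series mostly up to about 46 µM; 100% = DMSO wells and 0% = empty wells without cells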
In short: as §1

[6] = Quantitative highthroughput screen to assess conditional lethalithy of SEM cells grown in Human Plasma-Like Medium with dialyzed fetal bovine serum (HPLM+ds) (AID 1963882); note: nearly all actives have a fitted effect of over 35% in size; for Viability: series mostly up to about 46 µM
In short: as §1

[7] = Quantitative highthroughput screen to assess conditional lethalithy of SEM cells grown in RPMI1640 with unreated serum (RPMI+s) (AID 1963883); note: nearly all actives have a fitted effect of over 35% in size;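 for Viability: 100% = DMSO wells and 0% = empty wells without cells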
In short: as §1

[8] = Quantitative highthroughput screen to assess conditional lethalithy of SEM cells grown in RPMI1640 with dialyzed fetal bovine serum (RPMI+ds) (AID 1963884); note: nearly all actives have a fitted effect of over 35% in size;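 for Viability: series mostly up to about 46 µM; 100% = DMSO control wells and 0% = empty wells without cells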
In short: as §1

[9] = Quantitative highthroughput screen to assess conditional lethalithy of NOMO1 cells grown in Human Plasma-Like Medium with dialyzed fetal bovine serum (HPLM+ds) (AID 1963878); note: nearly all actives have a fitted effect of over 35% in size
In short: as §1

[10] = Cellular viability qHTS for adrenocortical cancer (ACC) cell line NCI-H295R (AID 1963990); note: nearly all actives have a fitted effect of over 60% in size
In short: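 IC50 and maximal efficacy derive from four-parameter logistic modelling of titration curves, with reads scaled between DMSO-only wells (0%) and doxorubicin hydrochloride (100% inhibition). Compounds spanned up to 46 uM over 48 h.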

[11] = Cellular viability qHTS for adrenocortical cancer (ACC) cell line SW-13 (AID 1963989); conditions: SW-13 ACC cells viability, CellTiter-Glo, 48 h; activity (max response): stronger effect = lower value; note: nearly all actives have a fitted effect of over 65% in size;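 for activity (max response): cells grown in serum-free medium with ITS supplement; % is set by controls: 0 for no effect and ±100 for the full control effect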
In short: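 Luminescent ATP read-out (CellTiter-Glo, 20 min at room temperature) measured metabolically competent SW-13 cells after 48 h compound treatment. Final concentrations spanned up to 46 uM; bortezomib served as positive control.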
Potency is the fitted concentration of half-maximal effect.

Structure (SMILES)	Potency [1]	Potency [2]	Potency [3]	Potency [4]	Potency [5]	Potency [6]	Potency [7]	Potency [8]	Potency [9]	Potency [10]	activity (max response) [11]	Potency [11]
Nc1nc(Cl)nc2c1ncn2[C@@H]1O[C@H](CO)[C@@H](O)[C@H]1F	82 nM (active)	0.164 µM (active)	inactive	inactive	inactive	inactive	inactive	inactive	–	–	–	–
FC(F)c1nc2ccccc2n1-c1nc(N2CCOCC2)nc(N2CCOCC2)n1	186 nM (active)	820 nM (active) and 525 nM (active)	–	–	–	–	–	–	0.0148 µM (active)	0.562 µM (active)	–	–
Cc1nc(N)sc1-c1ccnc(Nc2ccc(N3CCOCC3)cc2)n1	82 nM (active)	0.164 µM (active)	–	–	–	–	2.35 µM (active)	2.09 µM (active)	4.18 µM (active)	inactive	4.45% (inactive)	–
CNCCCC12CCC(c3ccccc31)c1ccccc12	18.8 µM (active) and 14.6 µM (active)	18.4 µM (active)	–	18.7 µM (active)	18.7 µM (active)	–	inactive	–	18.7 µM (active)	23.1 µM (active) and 25.1 µM (active)	–	–
COc1cc(-c2nn(C3CCC(N4CCN(C(C)=O)CC4)CC3)c3ncnc(N)c23)ccc1NC(=O)c1cc2ccccc2n1C (stereo unspecified)	inactive and 2.63 µM (active)	2.95 µM (active)	inactive	inactive	inactive	inactive	inactive	inactive	–	inactive	-14.1% (inactive)	–
S=C(NCc1ccc2c(c1)OCO2)N1CCN(c2ncnc3c2oc2ccccc23)CC1	3320 nM (active)	1.86 µM (active)	–	–	–	–	42.9 µM (active)	–	38.2 µM (active)	–	–	–
N#CCNC(=O)c1ccc(-c2ccnc(Nc3ccc(N4CCOCC4)cc3)n2)cc1	411 nM (active)	580 nM (active) and 934 nM (active)	–	–	–	11.8 µM (active)	10.5 µM (active)	–	23.5 µM (active)	–	–	25.1 µM (active)
NC(N)=NC(=O)c1nc(Cl)c(N)nc1N	5.39 µM (active) and 841 nM (active)	12.1 µM (active) and 668 nM (active)	4.69 µM (active)	13.2 µM (active)	4.69 µM (active)	inactive	inactive	inactive	–	–	-8.19% (inactive) and -7.03% (inactive)	–
O[C@@H](CNC[C@H](O)[C@H]1CCc2cc(F)ccc2O1)[C@@H]1CCc2cc(F)ccc2O1	10600 nM (active)	21.1 µM (active)	inactive	–	–	–	–	–	20.9 µM (active)	18.4 µM (active)	–	–
C[C@H](NC(=O)C(=O)Nc1ccccc1C(C)(C)C)C(=O)N[C@@H](CC(=O)O)C(=O)COc1c(F)c(F)cc(F)c1F	2350 nM (active)	1.86 µM (active)	20.9 µM (active)	14.8 µM (active)	14.8 µM (active)	5.26 µM (active)	5.9 µM (active)	5.26 µM (active)	–	–	–	–
CN[C@@H]1CN(c2ccc3c(=O)c(C(=O)O)cn(-c4nccs4)c3n2)C[C@@H]1OC	407 nM (active)	0.512 µM (active)	14.4 µM (active)	8.12 µM (active)	6.45 µM (active)	6.45 µM (active)	1.44 µM (active)	2.04 µM (active)	–	–	-14.5% (inactive)	–
Nc1nc(N)c2nc(-c3cccc(O)c3)c(-c3cccc(O)c3)nc2n1	13000 nM (active)	14.6 µM (active)	–	–	–	10.5 µM (active)	18.7 µM (active)	–	10.5 µM (active)	–	–	–
CO[C@@H]1[C@@H](OC(N)=O)[C@@H](O)[C@H](Oc2ccc3c(O)c(NC(=O)c4ccc(O)c(CC=C(C)C)c4)c(=O)oc3c2C)OC1(C)C	inactive	inactive	inactive	inactive	inactive	inactive	inactive	inactive	–	inactive	15.7% (inactive) and -3.94% (inactive)	–
CN(C)C(=O)COC(=O)Cc1ccc(OC(=O)c2ccc(N=C(N)N)cc2)cc1	inactive	inactive and 7.42 µM (active)	–	–	–	–	–	–	20.9 µM (active)	inactive	3.47% (inactive) and -2% (inactive)	–
c1ccc(CNc2nc(NCc3ccccc3)c3ccccc3n2)cc1	1860 nM (active)	2.09 µM (active)	inactive	–	–	–	–	inactive	26.4 µM (active)	7.08 µM (active)	–	3.98 µM (active)
CN1CCN(c2c(F)cc3c(=O)c(C(=O)O)cn4c3c2OCN4C)CC1	inactive	inactive	inactive	inactive	inactive	–	–	–	–	inactive	-1.01% (inactive)	–
